For experiment [1], the target named is Cellular tumor antigen p53 (Homo sapiens) (UniProt P04637). Kind of experiment: Primary qHTS for small molecule compounds that upregulate eGFP-tagged delta133p53alpha (in C-terminal) cells. (AID 2060324).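 Further: 0% = DMSO wells and 100% = 57.5 µM 5-azacytidine.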 Conditions: NCI-H358 delta133p53alpha-eGFP (C-terminal tag), GFP fluorescence imaging, 24 h; series mostly up to 57.5 µM. The method in brief: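 Concentration-response screen: compounds titrated onto pre-induced NCI-H358 D133p53a-eGFP cells, incubated one day, fixed with 3.5% PFA. Per-cell GFP peak intensity was gated, then normalized against intraplate controls.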
On the technique in general: Quantitative high-throughput screening tests each substance at several concentrations.

The target of experiment [2] is Aldehyde dehydrogenase, mitochondrial (Homo sapiens) (UniProt P05091). Kind of experiment: qHTS for Inhibitors of the Aldehyde Dehydrogenase Family (ALDH2) Validation screens (AID 2061302; active means well fitted inhibition curve with a large enough effect; title and protocol of this record describe different tests;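 further: plate controls were DMSO vehicle for no effect and maximal DPI positive control response for full effect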). Conditions: ALDH inhibition qHTS; series mostly up to 42.6 µM.
In experiment [3] the target is Retinaldehyde dehydrogenase 3 (Homo sapiens) (UniProt P47895). Kind of experiment: qHTS for Inhibitors of the Aldehyde Dehydrogenase Family (ALDH1A3) Validation screen (AID 2061312). Further: on the % scale 0 is the no-effect control and ±100 the full control effect; nearly all actives have a fitted effect of over 45% in size. Conditions: ALDH1A3 enzyme inhibition qHTS validation, fluorescence; series mostly up to 84.7 µM.
Experiment [4] has as its target Aldehyde dehydrogenase, mitochondrial (Homo sapiens) (UniProt P05091). Kind of experiment: qHTS for Inhibitors of the Aldehyde Dehydrogenase Family (ALDH2) Primary screen (AID 2061308).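 Further: plate controls were vehicle for no effect and reference inhibitor for full effect; nearly all actives have a fitted effect of over 55% in size.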 Conditions: ALDH2 enzyme inhibition qHTS, 1536-well; series mostly up to 56 µM.
In experiment [5] the target is Retinaldehyde dehydrogenase 3 (Homo sapiens) (UniProt P47895). Kind of experiment: qHTS for Inhibitors of the Aldehyde Dehydrogenase Family (ALDH1A3) Primary screen (AID 2061315).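 Further: plate controls were DMSO vehicle for no effect and reference inhibitor for full effect.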 Conditions: ALDH inhibition qHTS; series mostly up to 56 µM.
Experiment [6] can be described thus: qHTS for Inhibitors of the Aldehyde Dehydrogenase Family (ALDH1A2, ALDH1A3, ALDH2, ALDH3A1) (AID 2061307). Further: on the % scale 0 is the no-effect control and ±100 the full control effect; nearly all actives have a fitted effect of over 50% in size. Conditions: ALDH inhibition qHTS; series mostly up to 50.3 µM.
The target of experiment [7] is Retinal dehydrogenase 2 (Homo sapiens) (UniProt O94788). Kind of experiment: qHTS for Inhibitors of the Aldehyde Dehydrogenase Family (ALDH1A2) Confirmation screens (AID 2061314). Further: on the % scale 0 is the no-effect control and ±100 the full control effect; nearly all actives have a fitted effect of over 65% in size. Conditions: ALDH1A2 enzyme inhibition qHTS confirmation; series mostly up to 45.9 µM.
Experiment [8] in a line: BET inhibitor-based combinations targeting novel dependencies in MECOM-rearranged (r) AML: OCI-AML3 cell line (AID 2202232). Further: nearly all actives have a fitted effect of over 35% in size. Further: potency means the concentration at half of the fitted maximal effect. Conditions: CellTiter-Glo luminescence, 48 h; Potency: OCI-AML3 viability; series mostly up to 46 µM. The method, boiled down: (§1)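 A 48 hr incubation preceded viability reading by CellTiter-Glo, with 15 min room-temperature development. Dose series had 11 points; normalization used DMSO and empty wells; AUC was computed and mean-centered per line as Z-AUC.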
For orientation: ATP-based viability assays read luminescence as a measure of living cells.

The nature of experiment [9]: BET inhibitor-based combinations targeting novel dependencies in MECOM-rearranged (r) AML: MV-4-11 cell line (AID 2202233).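 Further: plate controls were DMSO for no effect and blank wells for full effect; nearly all actives have a fitted effect of over 45% in size.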 Conditions: MV-4-11 AML viability, CellTiter-Glo luminescence, 48 h; series mostly up to 46 µM. The method, boiled down: (§2)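 Each compound is tested in an 11-point concentration series against 500 seeded cells/well for 48 hr. The luminescent viability signal is normalized to DMSO and blank wells, then reduced to AUC and a cell-line-centred Z-AUC.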

Experiment [10] can be described thus: BET inhibitor-based combinations targeting novel dependencies in MECOM-rearranged (r) AML: HNT-34 cell line (AID 2202234).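 Further: plate controls were vehicle wells for no effect and cell-free wells for full effect; nearly all actives have a fitted effect of over 35% in size.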 Conditions: HNT-34 AML viability, CellTiter-Glo luminescence, 48 h; series mostly up to 46 µM. The method, boiled down: as §2
Experiment [11] is described as follows: BET inhibitor-based combinations targeting novel dependencies in MECOM-rearranged (r) AML: AML-194 cell line (AID 2202237;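 further: plate controls were vehicle wells for no effect and wells without cells for full effect; nearly all actives have a fitted effect of over 40% in size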). Conditions: AML-194 (MECOM-r AML) viability, CellTiter-Glo, 48 h; series mostly up to 46 µM. The method, boiled down:
as §1

Experiment [12] in a line: BET inhibitor-based combinations targeting novel dependencies in MECOM-rearranged (r) AML: SET-2 cell line (AID 2202231).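 Further: plate controls were DMSO treated cells for no effect and wells without cells for full effect; nearly all actives have a fitted effect of over 35% in size.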 Conditions: SET-2 AML cells viability, CellTiter-Glo luminescence, 48 h; viability: stronger effect = lower value, concentration not given here. The method, boiled down:
as §1

Experiment [13] in a line: BET inhibitor-based combinations targeting novel dependencies in MECOM-rearranged (r) AML: UCSD-AML1 cell line (AID 2202235).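 Further: plate controls were DMSO vehicle wells for no effect and blank wells for full effect; nearly all actives have a fitted effect of over 40% in size.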 Conditions: UCSD-AML1 AML cells viability, CellTiter-Glo, 48 h; series mostly up to 46 µM. The method in brief:
as §2

Experiment [14] in a line: BET inhibitor-based combinations targeting novel dependencies in MECOM-rearranged (r) AML: AML-191 cell line (AID 2202236;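 further: plate controls were vehicle wells for no effect and wells without cells for full effect; nearly all actives have a fitted effect of over 35% in size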). Conditions: AML-191 viability, CellTiter-Glo luminescence, 48 h; series mostly up to 46 µM. The method, boiled down: as §1

The structures appear in SMILES notation. Results filed as inconclusive are left out. Unmarked numbers belong to inactive results. Active and inactive are the calls of the source. Unless noted, the call rests on the fitted dose curve; in most records, active means well fitted curve in the direction sought with a large enough effect; inconclusive means small, poorly fitted or top-dose-only effect, or another doubt; inactive means no such curve, though single readings can be large; an effect the other way counts as inactive or inconclusive.

Sequence of Cellular tumor antigen p53 (Homo sapiens) (P04637 whole entry, looked up): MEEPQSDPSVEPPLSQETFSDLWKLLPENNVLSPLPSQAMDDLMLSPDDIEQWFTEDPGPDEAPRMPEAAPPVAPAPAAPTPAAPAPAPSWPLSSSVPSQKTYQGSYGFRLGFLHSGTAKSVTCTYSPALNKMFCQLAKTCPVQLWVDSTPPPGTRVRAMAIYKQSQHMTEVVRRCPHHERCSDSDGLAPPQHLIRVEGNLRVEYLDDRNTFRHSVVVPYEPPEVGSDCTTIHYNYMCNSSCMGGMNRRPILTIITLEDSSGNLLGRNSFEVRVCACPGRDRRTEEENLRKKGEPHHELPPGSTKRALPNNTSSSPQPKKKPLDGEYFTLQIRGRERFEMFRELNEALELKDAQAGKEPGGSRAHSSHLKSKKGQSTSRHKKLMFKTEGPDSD

Take `Cc1nc(N=Nc2ccc(S(=O)(=O)O)cc2S(=O)(=O)O)c(COP(=O)(O)O)c(C=O)c1O`: the Potency result in experiment [1], in experiment [2] and in experiment [3] was “inactive” each time.
With `O=C(c1ccc(F)cc1)C1CCN(CCn2c(=O)[nH]c3ccccc3c2=O)CC1`, the Potency result in experiment [1], in experiment [2], in experiment [4], in [3] and in experiment [5] was “inactive” each time.
For the molecule `O=S(=O)(c1cccc2c(I)cccc12)N1CCCNCC1`, the Potency result in [1], in experiment [2], in [6], in experiment [7], in experiment [9] and in experiment [10] was “inactive” in each case. For the same molecule, in experiment [11], the Potency result was “inactive”. Further, the Potency in [8] was 20.9 µM (active).
Consider `CCCCCCCCCCCCCCCCCCOC[C@H](COP(=O)([O-])OCC[N+](C)(C)C)OC`, for which the Potency result in [1], in experiment [2] and in [3] was “inactive” throughout.
`N=c1ccn2c(n1)O[C@H]1[C@H](O)[C@@H](CO)O[C@H]12`: the Potency entry in experiment [1], in experiment [2] and in experiment [3] was “inactive” throughout.
As to `O=C(CCNNC(=O)c1ccncc1)NCc1ccccc1`, the Potency entry in experiment [1], in experiment [2] and in [3] was “inactive” each time.
For `COc1ccc2cc([C@H](C)C(=O)O)ccc2c1`, the Potency result in [1], in [2], in experiment [4], in experiment [3], in experiment [5] and in experiment [8] was “inactive” each time. In addition, the Potency result in experiment [9], in [10], in experiment [13], in experiment [14] and in experiment [11] was “inactive” in each case. Also, the viability (in general, a read-out of living cells in per cent, often relative to untreated cells) in [12] was 116%.
`O=C(O)C1=CCCNC1`: the Potency result in [1], in [2] and in experiment [3] was “inactive” throughout.
For the molecule `O=C(O)CC1CCCc2ccccc2C1O` (configuration not stated), the Potency result in experiment [1], in experiment [2] and in experiment [3] was “inactive” throughout.
Consider `CN(C)C(=O)[C@H](O)[C@H](Cc1ccccc1)NC(=O)c1cc2cc(Cl)ccc2[nH]1`, for which the Potency entry in experiment [1], in experiment [2], in [4], in experiment [3], in experiment [5] and in experiment [13] was “inactive” throughout. In addition, the Potency entry in [14] and in experiment [11] was “inactive” in each case. For the same molecule, the viability in experiment [12] is 95.3%.
With `Cc1ccccc1/C=C/C1=NCCN1`, the Potency entry in experiment [1], in [2] and in [3] was “inactive” each time.
As to `NCC(O)C1CCCCCCC1` (configuration not stated), the Potency entry in experiment [1], in [2] and in [3] was “inactive” each time.
Take `CC(=O)[C@H]1CCC2C3CC=C4C[C@@H](OS(=O)(=O)O)CC[C@]4(C)C3CC[C@@]21C` (some centres not stated): the Potency entry in [1], in experiment [2] and in experiment [3] was “inactive” throughout.
Take `COc1cc2nc(N(C)CCCNC(=O)C3CCCO3)nc(N)c2cc1OC` (configuration not stated): the Potency result in experiment [2] is “inactive”.
For the molecule `CN(C)c1nc(N(C)C)nc(N(C)C)n1`, the Potency result in experiment [1], in experiment [2], in experiment [3], in experiment [8], in [9] and in [10] was “inactive” throughout. The Potency result in experiment [13], in experiment [14] and in experiment [11] was “inactive” each time. Moreover, in [12], the viability is 111%.

The record behind these values is PubChem BioAssay (NCATS).
